Compound activity (PubChem BioAssay)
This is a sample that favours compounds with a hit; in the whole collection about 13% have one here.
miR-21 act: qHTS Assay for Modulators of miRNAs and/orActivators of miR-21; HeLa miR-21 FLuc reporter, luciferase, 48 h; 340,000 tested, under 10 active; Potency, µM (doses to about 38.3 µM), usual class: activators;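 further: miR-21 action dims this reporter so a rising signal means less miR-21 action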
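Luminescence from a firefly luciferase reporter carrying a miR-21 binding site downstream, stably expressed under a CMV promoter in HeLa cells that make miR-21 endogenously, reports miRNA modulation after 48 h compound exposure up to approximately 40uM final.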
KDM4E inh: qHTS Assay for Inhibitors of Human Jumonji Domain Containing 2E (JMJD2E); Lysine-specific demethylase 4E (Homo sapiens), B2RXH2; JMJD2E catalytic domain, FDH-coupled NADH fluorescence (FDH is formaldehyde dehydrogenase); Potency, µM (top dose mostly 57.1 µM), actives largely listed as inhibitors; actives 1.6% (n = 230,000); AID 2147, 2009; active means well fitted inhibition curve with a large enough effect, not every such curve was filed as active; inconclusive means small, poorly fitted or top-dose-only effect, or another doubt; inactive means no such curve, though single readings can be large or run the other way; further: nearly all actives have a fitted effect of over 50% in size
Target sequence (B2RXH2 1-337 limits assumed): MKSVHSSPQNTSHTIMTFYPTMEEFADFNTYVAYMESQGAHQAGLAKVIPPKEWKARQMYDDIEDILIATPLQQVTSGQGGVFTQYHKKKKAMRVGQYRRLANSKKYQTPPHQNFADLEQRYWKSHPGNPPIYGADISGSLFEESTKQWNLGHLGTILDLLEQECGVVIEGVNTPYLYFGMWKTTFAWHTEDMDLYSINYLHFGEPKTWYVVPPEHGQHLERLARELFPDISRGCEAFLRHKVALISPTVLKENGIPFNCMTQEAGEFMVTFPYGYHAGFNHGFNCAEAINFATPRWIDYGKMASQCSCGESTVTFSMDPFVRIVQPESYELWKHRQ
G9a inh: qHTS Assay for Inhibitors of Histone Lysine Methyltransferase G9a. Histone-lysine N-methyltransferase EHMT2 (Homo sapiens), Q96KQ7. G9a H3K9 monomethylation, AlphaScreen, 2 h. Potency, µM (top dose mostly 102 µM), most hits filed as inhibitors. actives 8.8% (n = 350,000). AID 504332, 2011; further: nearly all actives have a fitted effect of over 75% in size
Target sequence (Q96KQ7 913-1193 limits assumed): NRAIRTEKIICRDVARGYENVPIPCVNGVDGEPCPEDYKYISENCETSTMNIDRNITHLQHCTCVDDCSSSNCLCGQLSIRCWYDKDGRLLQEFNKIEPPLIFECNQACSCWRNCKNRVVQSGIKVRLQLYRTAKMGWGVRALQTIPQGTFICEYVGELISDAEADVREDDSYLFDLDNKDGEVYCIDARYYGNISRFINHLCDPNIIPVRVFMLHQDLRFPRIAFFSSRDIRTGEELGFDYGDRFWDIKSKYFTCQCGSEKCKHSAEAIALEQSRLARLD
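Compounds were preincubated with 20 nM G9a for 15 min, after which biotinylated H3K9 peptide (500 nM) and SAM (20 uM) started a 2 h room-temperature reaction. Monomethylated product was quantified by antibody-based AlphaScreen chemiluminescence.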
LMNA splice mod: qHTS Assay for Modulators of Lamin A Splicing | HeLa LMNA splicing GFP/RFP minigene ratio, 48 h | Potency, µM (highest dose often 46.1 µM), hits mostly inhibitors | actives 0.01% (n = 200,000); active means well fitted inhibition curve with a large enough effect in the signal ratio, with a control signal flat, not every such curve was filed as active; inconclusive means small, poorly fitted or top-dose-only effect, or effect the other way, or a change in a side signal; the % refers to the signal ratio
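S3 HeLa stable clones carrying a lamin A-EGFP splicing minigene plus DsRed2 were seeded at 600 cells/well in Opti-MEM with 2% FBS, pin-dosed and incubated 48 h at 37°C. Acumen cytometry (488 nm) gave the GFP/RFP total-intensity ratio.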
ALDH1A1 block: qHTS Assay for Inhibitors of Aldehyde Dehydrogenase 1 (ALDH1A1). Purified ALDH1A1, NADH fluorescence, propionaldehyde substrate. AID 1030, 2008. Potency, µM (series often up to 75.3 µM), usual class: inhibitors. actives 7.3% (n = 220,000); active means well fitted inhibition curve with a large enough effect, not every such curve was filed as active; inconclusive means small, poorly fitted or top-dose-only effect, or another doubt; inactive means no such curve, though single readings can be large or run the other way
Sfp PPTase inh: qHTS Assay for Inhibitors of Bacillus subtilis Sfp phosphopantetheinyl transferase (PPTase) | 4'-phosphopantetheinyl transferase ffp (Bacillus subtilis), Q9F4F7 | Biochemical Sfp PPTase activity, qHTS | Potency, µM, actives largely listed as inhibitors | actives 3.5% (n = 310,000) | AID 1490, 2009;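 further: the enzyme is Sfp with the accession as filed and its product quenches rhodamine fluorescence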
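Step 1, compound plus 15 nM Sfp-PPTase, 15 min, room temperature. Step 2, add rhodamine-CoA (5 uM) and BHQ-2-YbbR (12.5 uM). Step 3, read 525/598 nm fluorescence at 0 and 30 min.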
A number is an active result; . = inactive; ? = inconclusive; / = not tested or not shown; ! = a repeat was not active; [ ] = another dose, or the depositor's remark. Unless noted, the call rests on the fitted dose curve; in most records, active means well fitted curve in the direction sought with a large enough effect; inconclusive means small, poorly fitted or top-dose-only effect, or another doubt; inactive means no such curve, though single readings can be large; an effect the other way counts as inactive or inconclusive.

SMILES | miR-21 act | KDM4E inh | G9a inh | LMNA splice mod | ALDH1A1 block | Sfp PPTase inh
Cc1ccc2nc(NC(=O)COC(=O)c3ccco3)sc2c1 | . | . | 2.8µM | . | . | .
Cc1ccc2ncc3c(-c4ccc(F)cc4)nn(CC(=O)Nc4ccccc4C)c3c2c1 | . | / | . | . | / | /
CC(=O)Oc1ccc(N(C(C)=O)S(=O)(=O)c2cccs2)c2ccccc12 | ? | . | 12.6µM | ? | 5.01µM | .
N/C(=N/OS(=O)(=O)c1ccc([N+](=O)[O-])cc1)c1ccncc1 | . | . | 10µM | ? | 32µM | .
NC(=O)Cn1c(=O)n(CCCCCC(=O)NCc2ccccc2)c(=O)c2sccc21 | . | / | . | / | / | /
Cc1ccsc1/C=N/Nc1cccc(C(=O)O)c1 | . | . | 45µM | . | . | .
FC(F)(F)c1ccccc1-c1nc(NC2CC2)c2ccccc2n1 | / | / | .[0.501 µM] | . | . | .
O=C(O)C1CCN(S(=O)(=O)c2ccc(N3CCOCC3)c([N+](=O)[O-])c2)CC1 | . | . | . | / | . | .
Brc1ccc(-c2csc(N/N=C/c3ccco3)n2)cc1 | . | ? | ? | . | . | .
CCN1CCN(S(=O)(=O)c2cccc(S(=O)(=O)N3CCOCC3)c2)CC1 | . | . | . | / | . | .
CCOc1ccc(C2C(C(=O)c3ccc(C)o3)=C(O)C(=O)N2CCN2CCOCC2)cc1OC (stereo not drawn) | . | . | 18µM | . | ? | .
COc1ccccc1OCCn1c(=S)[nH]c2ccccc21 | . | / | 8.91µM | / | / | .
CCOc1cc(C(=O)NCc2ccc3c(c2)CCN3C(=O)c2ccc(F)cc2)cc(OCC)c1OCC | . | / | . | . | / | /
COc1ccc(C)cc1NCc1cccc(OC)c1OC | . | ? | 7.9µM | . | ? | .
CCOc1ccc(/C(O)=C2/C(=O)C(=O)N(c3ncccn3)C2c2ccc(Cl)cc2)cc1 (stereo not drawn) | . | . | 50µM | / | / | ?
CN(C)c1ccc(C(C(=O)NC(C)(C)C)N(C(=O)c2csnn2)C2CC2)cc1 (stereo not drawn) | . | . | ? | ? | 5.6µM | .
Cc1cc(Nc2ccc(O)cc2)ccc1N | / | / | .[0.501 µM] | / | 3.2µM | /
Cc1cccc(C2Nc3cccc4cccc(c34)N2)c1 | . | / | 35µM | / | / | .
CCS(=O)(=O)C1=NN2C(=N)/C(=C\c3ccc(SCc4ccco4)o3)C(=O)N=C2S1 | . | ? | 13µM | / | 1.8µM | 20µM
Clc1ccc(C2Nc3cccc4cccc(c34)N2)cc1 | . | / | 35µM | / | / | ?
COc1ccc(-c2cc(C(=O)NN)[nH]n2)cc1 | . | . | . | ? | 20µM | .
COc1ccccc1/C=C/C(=O)Nc1ccc(S(=O)(=O)Nc2cc(C)on2)cc1 | . | / | ? | / | / | .
COc1ccc(-n2c(C)cc(-c3csc(N)n3)c2C)cc1 | . | ? | 8.9µM | . | 25µM | ?
COc1ccccc1NC(=O)CSc1nnnn1-c1ccc(F)cc1 | . | / | . | / | / | .
c1ccc(-c2nnc3sc(Cc4cccs4)nn23)cc1 | . | . | ? | . | . | .
SMILES | miR-21 act | KDM4E inh | G9a inh | LMNA splice mod | ALDH1A1 block | Sfp PPTase inh
CCOC(=O)c1[nH]c2ccccc2c1NC(=O)CC(C)(C)C | . | ? | 50µM | . | ? | .
Cc1nc2ccc(C(=O)O)cc2c2c1CC(CN)O2 (stereo not drawn) | . | / | 79µM | / | / | .
Cc1ccc(C)c(Nc2ncnc3onc(C)c23)c1 | . | / | . | . | / | /
COc1ccccc1C1C=C(c2ccc(Cl)cc2)Nc2nc(NS(C)(=O)=O)nn21 (stereo not drawn) | . | ? | 50µM | . | ? | .
CCOC(=O)c1c(C)[nH]c(C(=O)/C(C#N)=C/c2ccc(OCC)cc2)c1C | . | . | . | . | 3.2µM | .
CC(N=Cc1cc([N+](=O)[O-])ccc1O)c1ccccc1 (stereo not drawn) | . | . | . | .[9.22 µM] | ? | .
Cc1cc(C)c2nc(SC(C)C(=O)NCC(=O)Nc3ccc(F)c(F)c3F)cc(C)c2c1 (stereo not drawn) | . | . | 18µM | ? | . | .
COCCn1c(C)nnc1SCC(=O)NNC(=O)c1ccc(Cl)cc1 | . | / | 50.1µM | / | / | .
CC1OC(OC2C(CO)OC(OC3C(CO)OC(O)C(O)C3O)C(O)C2O)C(O)C(O)C1NC1C=C(CO)C(O)C(O)C1O (stereo not drawn) | / | . | .[2.33 µM] | / | ? | .
COc1ccccc1NC(=O)c1ccc(Br)c(S(=O)(=O)N2CCCC2)c1 | . | / | . | / | / | .
N#Cc1ccc(C(=O)OCC(=O)NC(=O)NCc2ccccc2)cc1 | / | / | .[0.501 µM] | / | / | /
O=C(O)Cn1c(O)c(C=Nc2ccccc2)sc1=S | . | . | .[12.7 µM] | . | 28µM! | .
O=C(N/N=C/c1sc(N2CCCCC2)nc1-c1cccs1)C1CC1 | . | ? | 25µM | . | 22µM | 56µM
CS(=O)(=O)Nc1cccc2[nH]ncc12 | . | . | . | / | . | .
Cc1ccc2c(-c3csc(N)n3)c[nH]c2c1 | . | / | 45µM | / | / | .
COC(=O)COc1ccc(S(=O)(=O)N2CCCCC2)cc1[N+](=O)[O-] | . | . | . | / | . | .
O=c1c(O)cc(C2Oc3cc(O)cc(O)c3CC2O)cc2c(C3Oc4cc(O)cc(O)c4CC3O)cc(O)c(O)c12 (stereo not drawn) | / | 25µM | / | . | . | 7.1µM
CCCCC/C=C/C=C1/C(=O)C=C[C@@H]1C/C=C\CCCC(=O)O | / | . | 22µM! | / | . | 56µM!
CCCCCCCCC1CO1 (stereo not drawn) | / | / | / | / | . | /
CC1(C)O[C@H]2[C@@H](c3[nH]nc4c(=O)[nH]c(=O)[nH]c34)OC[C@H]2O1 | / | / | / | / | .[13.5 µM] | /
Nc1ccc2c(c1)OC1(CCCC1)O2 | . | . | 35.5µM | ? | . | .
